Consider nine molecules from PubChem BioAssay (Tox21).

Experiment [1] is described as follows: qHTS assay to identify small molecule antagonists of the vitamin D receptor (VDR) signaling pathway - cell viability counter screen (AID 743225). Further: nearly all actives have a fitted effect of over 50% in size. The procedure, abridged: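 Cytotoxicity toward the VDR-bla HEK 293T line was scored by ATP-based CellTiter-Glo luminescence, read in the wells already used for the beta-lactamase readout after 16 h compound treatment under 3 nM 1-alpha,25-dihydroxyvitamin D3 stimulation.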

A short description of experiment [2]: qHTS assay to identify small molecule agonists of the NFkB signaling pathway (AID 1159509; active means well fitted curve in the direction sought with a large enough effect in the signal ratio in the repeat runs, not every such curve was filed as active; the % refers to the signal ratio; further: series mostly up to about 61 µM). The method in brief:
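Readout: FRET fluorescence, 405 nm excitation, 460/530 nm emission; beta-lactamase expression disrupts FRET. Cells: ME-180 stably carrying NF-kB-driven bla reporter. Compound exposure 5 hr, 37 C, 5% CO2.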

Experiment [3] can be described thus: qHTS assay to identify small molecule agonists of the NFkB signaling pathway - cell viability counter screen (AID 1159515; calls by dose curve; further: series mostly up to about 61 µM; nearly all actives have a fitted effect of over 55% in size). The method in brief:
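Counter screen run alongside the NFkB-bla agonist assay: ME-180 reporter cells exposed to compounds for 5 hr, then lysed with CellTiter-Glo in the same wells. Luminescence, read after 30 min, reflects viable cells.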
Background: Quantitative high-throughput screening tests each substance at several concentrations.

A short description of experiment [4]: qHTS assay to identify small molecule agonists of the endoplasmic reticulum stress response signaling pathway - cell viability counter screen (AID 1159517; calls by dose curve; further: series mostly up to about 61 µM; nearly all actives have a fitted effect of over 50% in size). The method in brief:
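Steps: seed 1,500 ESRE-bla HeLa cells per well; incubate overnight at 37 C, 5% CO2; add compounds in DMSO for 5 hr; run FRET substrate 2 hr RT; add CellTiter-Glo, wait 30 min, read luminescence.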

A short description of experiment [5]: qHTS assay to identify small molecule antagonists of the retinoid-related orphan receptor gamma (ROR-gamma) signaling pathway - cell viability counter screen (AID 1159520). Further: nearly all actives have a fitted effect of over 50% in size. The procedure, abridged:
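Tet-on ROR gamma CHO cells were given compounds for 2 hr, then doxycycline hyclate at 1 uM final, and incubated 16 hr at 37 C. Viability was measured as ATP content by CellTiter-Glo luminescence.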

The target of experiment [6] is Nuclear receptor ROR-gamma (Homo sapiens) (UniProt P51449). In words: qHTS assay to identify small molecule antagonists of the retinoid-related orphan receptor gamma (ROR-gamma) signaling pathway (AID 1159521;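 further: CHO cells with doxycycline inducible ROR-gamma driving an RORE luciferase reporter; top concentration of the series differs between compounds; nearly all actives have a fitted effect of over 50% in size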). The procedure, abridged:
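Readout: ONE-Glo luciferase luminescence, 30 min at room temperature. System: Tet-on RORγ CHO, RORE-LUC. Sequence: compound 2 h, doxycycline 1 uM final, 16 h at 37 C.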

Experiment [7] can be described thus: qHTS assay to identify small molecule agonists of the AP-1 signaling pathway - cell viability counter screen (AID 1159525; calls by dose curve; further: nearly all actives have a fitted effect of over 55% in size). The method in brief: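 Same-well cytotoxicity counter screen of the Tox21 10K library in ME-180 cells. The readout is ATP-dependent luminescence after 5 h compound treatment. Data are normalised to DMSO and tetra n-octyl ammonium bromide controls.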

Experiment [8] deals with Retinoic acid receptor RXR-alpha (Homo sapiens) (UniProt P19793). In words: qHTS assay to identify small molecule agonists of the RXR signaling pathway (AID 1159527; calls by dose curve; further: nearly all actives have a fitted effect of over 35% in size; further: potency means the concentration at half of the fitted maximal effect). The procedure, abridged: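 Reporter activation is measured as beta-lactamase activity via FRET substrate cleavage (emission 460/530 nm) in HEK 293T cells expressing an RXR-alpha-driven bla construct, following 16 hr compound exposure at 37 C.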
Retinoic acid receptor RXR-alpha (Homo sapiens), sequence (P19793 whole entry, looked up): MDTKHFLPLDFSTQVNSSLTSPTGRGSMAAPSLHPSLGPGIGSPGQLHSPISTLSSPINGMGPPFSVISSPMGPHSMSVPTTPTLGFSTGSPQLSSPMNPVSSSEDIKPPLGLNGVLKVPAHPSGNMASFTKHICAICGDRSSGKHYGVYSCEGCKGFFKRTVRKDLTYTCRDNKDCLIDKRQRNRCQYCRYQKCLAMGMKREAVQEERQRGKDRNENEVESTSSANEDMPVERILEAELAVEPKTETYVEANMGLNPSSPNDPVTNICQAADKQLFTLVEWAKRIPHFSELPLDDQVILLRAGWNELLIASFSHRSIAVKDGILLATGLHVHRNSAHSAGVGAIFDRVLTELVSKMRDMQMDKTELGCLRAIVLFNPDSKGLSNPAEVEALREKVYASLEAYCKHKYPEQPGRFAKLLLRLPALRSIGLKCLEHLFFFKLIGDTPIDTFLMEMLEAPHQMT

The nature of experiment [9]: qHTS assay to identify small molecule agonists of the RXR signaling pathway - cell viability counter screen (AID 1159529). The method in brief:
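Tox21 10K compounds were tested for cytotoxicity against GeneBLAzer RXR-alpha HEK 293T cells grown in 2% charcoal-stripped FBS. Exposure lasted 16 hr at 37 C, 5% CO2; viability read by CellTiter-Glo luminescence.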

Experiment [10] can be described thus: qHTS assay to identify small molecule antagonists of the retinoid acid receptor (RAR) signaling pathway - cell viability counter screen (AID 1159551). Further: nearly all actives have a fitted effect of over 35% in size. The procedure, abridged:
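Measured by luminescent ATP detection, viability reflects C3RL4 cells treated 6 h at 37 C with test chemicals in the presence of 1 uM (final) retinol.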

Experiment [11] in a line: qHTS assay to identify small molecule antagonists of the retinoic acid receptor (RAR) signaling pathway (AID 1159552; further: nearly all actives have a fitted effect of over 50% in size). The procedure, abridged: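 Overnight-plated C3RL4 reporter cells get compound, then retinol to 1 uM final; plates sit 6 hr at 37 C, 5% CO2. A luciferase reagent is added and light output recorded after 30 min at room temperature.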
The nature of experiment [12]: qHTS assay to identify small molecule antagonists of the estrogen related receptor (ERR) signaling pathway from Tox21 library - cell viability counter screen (AID 1224834). Further: nearly all actives have a fitted effect of over 30% in size. The method in brief:
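Seeded ERR cells were rested 6 h at 37 C/5% CO2 before compounds, positive and negative controls or DMSO were added. Incubation continued for 17.5 h, and viability was then quantified by CellTiter-Fluor fluorescence.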

Experiment [13] in a line: qHTS assay to identify small molecule agonists of the endoplasmic reticulum stress response signaling pathway (AID 1159516; active means well fitted activation curve with a large enough effect in the signal ratio in the repeat runs, not every such curve was filed as active; the % refers to the signal ratio). The procedure, abridged:
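For this screen, HeLa cells stably carrying beta-lactamase under the ER stress response element received test compounds, positive controls or DMSO for 5 hr at 37 C; B/G FRET substrate was then added and dual-wavelength emission recorded.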

The nature of experiment [14]: qHTS assay to identify small molecule agonists of the AP-1 signaling pathway (AID 1159526; calls by dose curve).
Experiment [15] can be described thus: qHTS assay to identify small molecule agonists of the retinoic acid receptor (RAR) signaling pathway (AID 1159553). The procedure, abridged: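 6 hr compound exposure (DMSO vehicle) of overnight-plated C3RL4 RARE-luc cells at 37 C; luminescence quantified after 30 min RT with luciferase reagent.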
The nature of experiment [16]: qHTS assay to identify small molecule antagonists of the estrogen related receptor (ERR) signaling pathway (AID 1224819). The procedure, abridged:
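Compounds dissolved in DMSO were pin-transferred onto ERR cells that had been plated 6 h earlier, and cells were then incubated 18 h at 37 C; signal was luciferase luminescence via One-Glo.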

The nature of experiment [17]: qHTS assay to identify small molecule agonists of the estrogen related receptor (ERR) signaling pathway (AID 1224820). The procedure, abridged:
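Luminescence readout (One-Glo, 30 min RT) from NTP-supplied ERR cell line exposed to compounds for 18 h at 37 C. Cells seeded 2,000 per well and pre-incubated 6 h before pin-tool compound transfer.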

Experiment [18] relates to estrogen-related receptor alpha (ERRalpha) with PGC-1alpha coactivator, human. In words: qHTS assay to identify small molecule antagonists of the estrogen related receptor signaling pathway with the pleiotropic PPARgamma coactivator (PGC) (AID 1224821; calls by dose curve). The procedure, abridged:
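PGC/ERR reporter cells; 6 h pre-incubation 37 C/5% CO2; pin-tool compound in DMSO, 18 h 37 C; One-Glo added, 30 min RT; luminescence read. qHTS antagonist mode.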

Experiment [19] can be described thus: qHTS assay to identify small molecule antagonists of the estrogen related receptor signaling pathway with the pleiotropic PPARgamma coactivator (PGC) cell viability counter screen (AID 1224822; further: series mostly up to about 46 µM). The procedure, abridged: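 Counter screen for cell viability: PGC/ERR cells, 6 h pre-incubation after plating, 17.5 h compound exposure at 37 C, fluorescence from CellTiter-Fluor after 30 min.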

The nature of experiment [20]: qHTS assay to identify small molecule agonists of the estrogen related receptor signaling pathway with the pleiotropic PPARgamma coactivator (PGC) (AID 1224823). The method in brief:
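Luminescence readout (One-Glo, 30 min RT) from PGC/ERR cell line treated 18 h at 37 C with pin-tool-delivered DMSO compound solutions; cells plated 6 h before dosing. Quantitative HTS format.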

Inconclusive results are not listed. Values without a mark were called inactive. Calls of active or inactive are those of the source. Unless noted, the call rests on the fitted dose curve; in most records, active means well fitted curve in the direction sought with a large enough effect in the repeat runs; inconclusive means weak or mixed curves; inactive means no such curve, though single readings can be large; an effect the other way counts as inactive or inconclusive.

`CCN(CC)CC1CCCCN1CC(=O)N1c2ccccc2C(=O)Nc2cccnc21` (stereo not drawn): the Potency entry in experiment [1], in experiment [5], in experiment [6], in [8], in experiment [9] and in experiment [11] was “inactive” in each case. For the same molecule, in experiment [12], the Potency entry is “inactive”. Further, the result in [2], in experiment [3], in [4], in experiment [7] and in experiment [10] was inactive.

On to `CC(=O)OC(C)OC(C)=O`, for which the Potency entry in experiment [1], in experiment [5], in [14], in [11] and in experiment [12] was “inactive” throughout. The molecule was called inactive in experiment [2], in experiment [3], in experiment [13], in [4] and in [10]. Moreover, the Potency in experiment [8] was 2010 nM (active).

In the case of `CC1=C(CC(=O)O)c2cc(F)ccc2/C1=C\c1ccc(S(C)(=O)=O)cc1`, the Potency entry in [1], in experiment [5], in experiment [6], in [9], in experiment [11] and in experiment [15] was “inactive” in each case. Besides, the result in [2], in experiment [3], in [4], in experiment [7], in [10] and in experiment [16] was inactive. In addition, the molecule was classed as inactive in [17], in experiment [18], in experiment [19] and in [20].

`CN1CCN(N)CC1`: the Potency result in experiment [1], in [5], in [6], in experiment [14], in [8] and in experiment [11] was “inactive” in each case. The Potency result in experiment [12] was “inactive”. The result in experiment [2], in [3], in experiment [4] and in [10] was inactive.

As to `O=Cc1ccc(F)c(Br)c1`, the Potency result in experiment [1], in experiment [5], in experiment [6], in experiment [14], in experiment [8] and in experiment [9] was “inactive” in each case. In addition, the Potency result in [12] is “inactive”. In addition, the molecule was classed as inactive in [2], in experiment [3], in experiment [4] and in [10].

With `CC(C)NCC(O)COc1ccc(CCOCC2CC2)cc1` (stereo not drawn), the Potency entry in experiment [1], in [5], in experiment [14], in experiment [8], in experiment [9] and in [11] was “inactive” in each case. Also, the call in [2], in experiment [3], in experiment [4], in [7], in experiment [10] and in [19] was inactive.

Take `CN(C)CCOc1ccccc1Cc1ccccc1`: the Potency entry in experiment [1], in experiment [5], in experiment [6], in [8], in experiment [11] and in experiment [15] was “inactive” each time. Besides, the Potency result in [12] is “inactive”. For the same molecule, the call in [2], in [3], in [4], in experiment [7] and in experiment [10] was inactive.

With `CCN(CCCc1ccccc1)CCCc1ccccc1`, the Potency result in experiment [1], in experiment [5], in experiment [6], in experiment [11], in experiment [15] and in experiment [12] was “inactive” in each case. The outcome in experiment [2], in experiment [3], in experiment [4], in experiment [7] and in [10] was inactive.

For `O=C1CCCCCCCCCCC(=O)OCCO1`, the Potency entry in experiment [1], in [5], in experiment [6], in experiment [8], in experiment [9] and in experiment [15] was “inactive” each time. Moreover, the Potency result in experiment [12] was “inactive”. The outcome in [2], in [13], in [4], in experiment [7] and in [10] was inactive.
